The values that follow come from PubChem BioAssay (EPA / NIEHS).

Inconclusive results are not listed. Active and inactive are the calls of the source. The calls were made as follows: active = hit-call score of the fitted dose curve at least 0.9, where 1 is the maximum; inconclusive = response in the unintended direction; inactive = score below 0.9.

The assay in a line: TOX21_p53_BLA_p3_viability: Viability Assessment in the Tox21 HCT-116 p53 Agonism Beta-lactamase Assay, Phase 3 (AID 2283593).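 Also: cells exposed to compound for 16 h before reading.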 The text has this:
TOX21_p53_BLA_p3 is a cell-based, single-readout assay that uses HCT116, a human intestinal cell line, […] in a 1536-well plate.TOX21_p53_BLA_p3_viability is an assay readout measuring cellular ATP content and detected with CellTiter-Glo Luciferase-coupled ATP quantitation.TOX21_p53_BLA_p3_viability used a type of viability reporter where loss-of-signal activity can be used to understand changes in the cell viability. Furthermore, this assay endpoint can be referred to as a secondary readout, because this assay has produced multiple assay endpoints where this one serves a viability function. To generalize the intended target to other relatable targets, this assay endpoint is annotated to the cell cycle intended target family, where the subfamily is cytotoxicity.
Thawing Method: Place 14 mL of pre-warmed thaw medium into a 15 mL of conical tub. Remove the vial of cells to be thawed from liquid nitrogen and thaw rapidly by placing at 37C in a water bath with gentle agitation for 1-2 minutes. Decontaminate the vial by wiping with 70% ethanol before opening in a biological safety cabinet. Transfer the vial contents drop-wise into 14 mL of thaw medium in a sterile 15-mL conical tub. Centrifuge cells at 900 rpm for 4 minutes and resuspend in thaw medium. Transfer contents to the T75 tissue culture flask containing Thaw Medium and place flask in a humidified 37C/5% CO2 incubator. Switch to growth medium at first passage.Propagation Method: Aspirate medium, rinse once in DPBS, add 0.25% Trypsin/EDTA and swirl to coat the cell evenly. Add an equal volume of Growth Medium to inactivate Trypsin after 2-3 minutes incubation at 37C. Centrifuge cells at 900 rpm for 4 minutes and resuspend in growth medium. Cell should be passage or fed at least twice a week.Assay Protocol: Harvest cells from culture in growth medium and resuspend in assay medium. 2.2 Dispense 4000 cells/5 uL/well into 1536-well black/clear bottom plates using a Multidrop dispenser. After the cells were incubated at 37C for 5 hours, 23 nL of compounds dissolved in DMSO were transferred to the assay plate by a PinTool resulting in a 217-fold dilution. Incubate the plates for 16 hours at 37C, 5% CO2. Add 1 uL of 6X LiveBLAzer FRET B/G (CCF4-AM) Substrate Mixture to each well using a BioRAPTR dispenser and incubate the plates at room temperature for 2 hours. Measure fluorescence intensity at 460 and 530 nm emission and 405 nm excitation by an Envision detector. Data is expressed as the ratio of 460nm/530nm emissions. Add 4 uL of Cell-titer Glo to each well using BioRAPTR and incubate the plates at room temperature for […]. For cell viability readout that measures cytotoxicity, 4 ul/well of CellTiter-Glo reagent was added into the assay plates using a Flying Reagent Dispenser. After 30 min incubation at room temperature, the luminescence intensity in the plates was measured using a ViewLux plate reader.
As usually defined, the AC50 is the concentration giving half of the maximal activity seen. Regarding `Cc1cc(-c2ccc(N=Nc3c(S(=O)(=O)O)cc4cc(S(=O)(=O)O)cc(N)c4c3O)c(C)c2)ccc1N=Nc1c(S(=O)(=O)O)cc2cc(S(=O)(=O)O)cc(N)c2c1O`, the half-maximal activity concentration (AC50) is 16.3 µM (active).

Consider `CCSc1ccc2c(c1)N(CCCN1CCN(C)CC1)c1ccccc1S2`, for which the call was inactive.

With `N#C/C(=C1/SC[C@@H](c2ccc(Cl)cc2Cl)S1)n1ccnc1`, the compound was called inactive.

With `O=C(c1cc2ccccc2o1)N1CCN(Cc2ccccc2)CC1`, the compound was called inactive.

As for `CCn1cc(C(=O)O)c(=O)c2cc3c(cc21)OCO3`, the compound was classed as inactive.

As for `CN(C)C/C=C(/c1ccc(Br)cc1)c1cccnc1`, the result was inactive.

Turning to `CCCCCOc1ccc(C2SC(=O)NC2=O)cc1OCC` (stereo not given), the call was inactive.

On to `CCOc1ccc2nc3cc(N)ccc3c(N)c2c1`, for which the compound was classed as inactive.

For `CC(=O)OCC(=O)[C@@]12OC3(CCCC3)O[C@@H]1C[C@H]1[C@@H]3CCC4=CC(=O)C=C[C@]4(C)[C@@]3(F)[C@@H](O)C[C@@]12C`, the compound was classed as inactive.

Turning to `COCC(O)CO` (stereo not given), the compound was called inactive.

For `Cc1nnc(NS(=O)(=O)c2ccc(N)cc2)s1`, the compound was called inactive.

As for `CO/N=C(\C(=O)N[C@@H]1C(=O)N2C(C(=O)O)=C(CSC(=O)c3ccco3)CS[C@H]12)c1csc(N)n1`, the result was inactive.

As to `CC(=O)OC(C(=O)c1ccccc1)c1ccccc1` (stereo not given), the outcome was inactive.

As to `CCCCCSCCCCC`, the compound was called inactive.

With `CCC(=O)c1ccc(O)cc1`, the outcome was inactive.

`CCCC(CCC)C(=O)OC1C[C@H]2CC[C@@H](C1)[N+]2(C)C` (stereo not given in full): the result was inactive.

Regarding `CC(=O)c1nccs1`, the result was inactive.

As for `Cc1ccc(/C(=C\CN2CCCC2)c2cccc(/C=C/C(=O)O)n2)cc1`, the compound was called inactive.

For `O=C(O)c1cc(Cl)cc(Cl)c1O`, the call was inactive.

For `CNC[C@H](O)c1ccc(O)c(O)c1`, the result was inactive.

With `COc1cc(N)c(Cl)cc1C(=O)NC1CCN(Cc2ccccc2)CC1`, the result was inactive.

In the case of `NCC[C@H](O)C(=O)N[C@@H]1C[C@H](N)[C@@H](O[C@H]2O[C@H](CN)[C@@H](O)[C@H](O)[C@H]2O)[C@H](O)[C@H]1O[C@H]1O[C@H](CO)[C@@H](O)[C@H](N)[C@H]1O`, the call was inactive.

Regarding `CC(C)CC(=O)O`, the compound was called inactive.

Turning to `CN(C)Cc1cc(C(C)(C)C)c(O)c(C(C)(C)C)c1`, the compound was called inactive.

`O=C(c1ccccc1)c1ccc2n1CCC2C(=O)O` (stereo not given): the compound was called inactive.

As for `CCN(CC)CCNC(=O)c1cc(Cl)c(N)cc1OC`, the outcome was inactive.

`O=C(OC(=O)c1ccccc1)c1ccccc1`: the outcome was inactive.

In the case of `COc1ccc(NC(C)=O)cc1`, the compound was called inactive.

Turning to `O=c1[nH]c(=O)n([C@H]2C[C@H](O)[C@@H](CO)O2)cc1F`, the half-maximal activity concentration (AC50) was 0.6 µM (active).

Consider `CCOc1ccc(NC(=O)OC(C)C)cc1OCC`, for which the result was inactive.

For the compound `CCn1nc(C(=O)O)c(=O)c2cc3c(cc21)OCO3`, the result was inactive.

As for `CCN(CC)c1ccc2c(-c3ccc(S(=O)(=O)O)cc3S(=O)(=O)[O-])c3ccc(=[N+](CC)CC)cc-3oc2c1`, the outcome was inactive.

On to `O=C(O)Cc1sc(-c2ccccc2)nc1-c1ccc(Cl)cc1`, for which the compound was classed as inactive.

For the compound `CN(C)C(=O)C(CCN1CCC(O)(c2ccc(Cl)cc2)CC1)(c1ccccc1)c1ccccc1`, the compound was called inactive.

As for `C1CCN(CN2CCCCC2)CC1`, the compound was classed as inactive.

Regarding `CCN(O)CC`, the result was inactive.

As for `OC[C@H]1O[C@@H](O[C@H]2[C@H](O)[C@@H](O)C(O)O[C@@H]2CO)[C@H](O)[C@@H](O)[C@@H]1O` (stereo not given in full), the call was inactive.

For the compound `O=C(O[C@H]1CN2CCC1CC2)N1CCc2ccccc2[C@@H]1c1ccccc1`, the outcome was inactive.

For the compound `CCCN[C@H]1CCc2nc(N)sc2C1`, the compound was called inactive.

In the case of `CCCCCCCC(=O)CC[C@@H]1[C@@H](C/C=C\CCCC(=O)OC(C)C)[C@@H](O)C[C@H]1O`, the half-maximal activity concentration (AC50) is 43.7 µM (active).
